Screens (PubChem)
The list is not random: actives were taken first. Their share in the collection is about 6%.
D1 PAM = enhances dopamine response at the human D1 receptor; 0.036% of 360,000 active; P21728; HEK293 TREx D1 cells, calcium flux, dopamine EC20 potentiation; potentiation, % at 10 µM; in the data active means potentiation above about 30%; further: 0% is about no effect
DRD3 agonist = agonists of human D3 dopamine receptor; P35462; D3R DiscoveRx beta-arrestin cells, luminescence, 90 min; 0.58% of 410,000 active; max activation, %; in the data active means max activation above about 30%; further: 0% is about no effect
Target sequence (P35462 whole entry, looked up): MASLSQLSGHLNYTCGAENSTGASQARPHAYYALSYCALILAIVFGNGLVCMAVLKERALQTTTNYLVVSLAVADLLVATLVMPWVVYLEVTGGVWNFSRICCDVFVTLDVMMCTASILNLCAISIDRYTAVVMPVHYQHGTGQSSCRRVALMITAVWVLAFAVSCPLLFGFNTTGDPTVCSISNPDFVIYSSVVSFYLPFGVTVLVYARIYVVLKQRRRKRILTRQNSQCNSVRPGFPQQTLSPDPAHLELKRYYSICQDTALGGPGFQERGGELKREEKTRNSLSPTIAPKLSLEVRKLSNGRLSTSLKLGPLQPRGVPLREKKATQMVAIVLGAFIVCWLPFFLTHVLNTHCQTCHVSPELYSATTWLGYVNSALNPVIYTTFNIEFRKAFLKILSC
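Cells at 1500/well, incubated overnight, then treated with pinned compounds (dopamine as control) for 90 min at 37 degrees C. DiscoveRx reagent added for 30 - 60 minutes at room temperature; luminescence read.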
D1 agonist = human D1 receptor agonism. P21728. HEK293 T-REx D1 cells, calcium flux, agonist mode. activation, % at 2 µM. 1% of 360,000 active; in the data active means activation above about 30%; further: 0% is about no effect
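Agonism was scored from calcium flux recorded over 180 s (1 read/s) after pintool compound addition, following a 10-cycle baseline. Cells were inducible force-coupled HEK293 TREx D1, plated overnight at 30 C and loaded with no-wash calcium dye.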
D3 antag = blocks the human D3 dopamine receptor; D3R cells, DiscoveRx beta-arrestin luminescence, antagonist mode; stronger effect = lower value; max response, negative = inhibition, %; 2.5% of 360,000 active; AID 652054; in the data active means max response below about -50%; inconclusive means no clear call, values can overlap the other calls; further: on the % scale 0 is the no-effect control and ±100 the full control effect
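Cells expressing the human receptor were seeded at 1500 cells/well, incubated overnight at 37 degrees C in 5% CO2, then exposed to library compounds with dopamine controls for 90 minutes at 37 degrees C before luminescent detection.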
D1 antag = blocks dopamine activation of the human D1 receptor | HEK293 TREx D1 cells, calcium flux, dopamine EC80; stronger effect = lower value | activity change, negative = inhibition, % at 10 µM | P21728 | 3.2% of 360,000 active; in the data active means activity change below about -30%; further: on the % scale 0 is the no-effect control and ±100 the full control effect
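HEK293 T-REx cells expressing inducible, force-coupled D1 receptor; no-wash Ca dye, 30–90 min RT. Cmpd → 180 s read at 1 Hz → EC80 DA → 180 s read.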
* marks the source's active call; other numbers are inactive results; ? = inconclusive; nt = no result shown; ! = repeats disagree.

SMILES	D1 PAM	DRD3 agonist	D1 agonist	D3 antag	D1 antag
COC(=O)Cc1c(C)c2cc3c(c(C)c2oc1=O)OCN(CCc1ccc(F)cc1)C3	1.4	-17.7	6.6	nt	6.7
COc1ccc(CCNC(=O)CSc2nc3ccccc3nc2Cc2ccc(Cl)cc2)cc1OC	-0.1	-6.9	0.5	nt	-4.8
CCCCOc1ccc(C(C)NC(=O)c2cccc(Nc3nc4ccccc4n4nnnc34)c2)cc1 (configuration not stated)	-0.3	3.8	0.6	nt	-5.1
O=[N+]([O-])c1cccc(-c2csc(Nc3ccccc3)n2)c1	-11.7	1.2	3.6	-14.4	-30.4*
CNC(=S)N(C)/N=C1/C(=O)N(Cc2c(Cl)cccc2Cl)c2ccccc21	-3.6	4.8	6.1	19.0	-34.3*
CC1CCN(S(=O)(=O)c2ccc3c(c2)N(CC(=O)NCCCN2CCCC(C)C2)C(=O)CS3)CC1 (configuration not stated)	2.1	-15.4	1.6	-20.2	5.9
Cc1ccc(C(=O)NCCCNC(=O)COc2ccc(Cl)c(C)c2)cn1	-1.8	3.5	4.8	9.7	-39.5*
Cc1ccc2nc(SCc3nnc(-c4ccccc4)o3)[nH]c2c1	-0.5	-1.2	-0.8	9.3	12.4
Clc1ccc2nc(CN3CCCCC3)cn2c1	-1.7	-27.9	-0.7	?	10.8
CC(C)c1ccc(NC(=O)C2(C)Cc3ccccc3C(=O)O2)cc1 (configuration not stated)	-2.0	-1.3	19.5	nt	-9.9
CCc1ccc(NC(=S)NCc2ccccc2)cc1	-7.3	4.8	6.4	11.7	-37.8*
Oc1ccc(/C=N/n2c(C3CCCCC3)n[nH]c2=S)c(O)c1	-7.0	-11.8	4.9	-12.1	-5.2
CN1CCN(c2ccc(NC(=O)CSc3nnnn3-c3ccccc3Cl)cc2)CC1	-9.7	-8.2	11.8	-12.6	-82.6*
O=C(COC(=O)C1CCC1)Nc1ccc(Oc2ccccc2)cc1	-1.6	24.0	4.3	-17.2	-14.0
O=C(O)C1(C(=O)O)CCCC1	nt	6.2	nt	3.1	nt
C=CC[N@@+]12CC[C@@]34c5ccccc5N5/C=C6/[C@H]7C[C@H]8[C@@]9(CC[N@@+]8(CC=C)C/C7=C/CO)c7ccccc7N(/C=C(/[C@@H](C[C@@H]31)/C(=C\CO)C2)[C@H]54)[C@@H]69	nt	-3.1	nt	nt	nt
CC(C)c1ccc(OCC(=O)N2CCN(C(=O)c3ccco3)CC2)cc1	-23.4	0.8	1.5	-0.6	16.1
Cc1cccc2nc(-c3cccc(NS(=O)(=O)c4ccccc4)c3)cn12	-1.1	-13.5	-2.8	nt	-6.9
CC1O[C@@H](OCC2O[C@@H](Oc3cc(O)c4c(c3)OC(c3ccc(O)cc3)CC4=O)[C@H](O)[C@@H](O)[C@@H]2O)[C@H](O)[C@H](O)[C@H]1O (some centres not stated)	-5.0	-24.4	2.6	-58.1*	12.4
Cc1cc(Br)cc2c1N(Cc1ccccc1OC(C)C)C(=O)C2=O	-0.7	-19.5	0.6	nt	-50.6*
CC1CCN(CC(=O)Nc2ccc(S(=O)(=O)N3CCCC(C)C3)cc2)CC1 (configuration not stated)	-4.9	-18.4	19.6	-7.1	-32.2*
O=C(NN1C(=O)NC2(CCCCC2)C1=O)c1ccc(-c2ccc([N+](=O)[O-])cc2)o1	-4.1	1.2	3.0	0.9	-2.8
COc1ccc(-c2nc(CNS(=O)(=O)c3ccc(F)cc3)cs2)cc1	-0.8	-8.6	23.6	nt	-32.2*
Cc1ccc(NC(=O)C(Cc2c[nH]c3ccccc23)NC(=O)OC(C)(C)C)c(C)c1 (configuration not stated)	-4.8	-12.6	1.5	nt	-35.0*
C#CCC(Cc1cnc2nc(N)nc(N)c2n1)c1ccc(C(=O)N[C@@H](CCC(=O)O)C(=O)O)cc1 (some centres not stated)	nt	7.4	nt	nt	nt
SMILES	D1 PAM	DRD3 agonist	D1 agonist	D3 antag	D1 antag
O=Cc1cc(Cl)ccc1OCCN1CCC(Cc2ccccc2)CC1	2.6	-23.4	3.2	?	27.6
Cc1ccc(C)c(NC(=O)CCN2CCN(c3ccccc3F)CC2)c1	-11.3	14.9	3.4	-64.1*	-37.6*
O=[N+]([O-])c1cccc(OCCN2CCC(Cc3ccccc3)CC2)c1	-7.9	-20.8	19.4	-101.7*	-23.7
Cn1cccc1/C=N/n1c(-c2ccc(C(C)(C)C)cc2)n[nH]c1=S	0.4	-6.0	0.7	-17.1	10.7
CCN(CC)C(=O)c1sc(NC(=O)c2nc3ncccn3n2)c(C(=O)OC)c1C	-3.3	-6.4	-0.1	nt	-16.6
COC1=CC(=O)C=C(OC)C1(O)CC(C)=O	nt	0.0	nt	-55.6*	nt
O=c1c2c(-c3ccc(Cl)cc3)csc2ncn1/N=C/c1cccc([N+](=O)[O-])c1O	-3.6	-23.2	3.6	-60.8*	15.8
COc1ccc(Cl)cc1S(=O)(=O)N1CCN(S(=O)(=O)c2ccc3c(c2)OCCO3)CC1	5.5	nt	3.2	nt	-7.7
CNC(=O)C[C@@H](N)C(=O)N[C@@H](C(=O)N[C@@H]1C(=O)N2[C@@H]1SC(C)(C)[C@@H]2C(=O)O)c1ccc(O)cc1	nt	-12.3	nt	nt	nt
CCS(=O)(=O)c1ncc(Cl)c(C(=O)NCc2ccccc2)n1	-2.8	-16.7	0.9	nt	-32.8*
O=C(CCc1ccccc1)NNC(=S)NC(=O)c1ccccc1	-10.2	-8.4	1.0	0.1	-9.1
c1ccc2c(c1)nc1n2CCN1CCN1CCCC1	-3.6	-35.9	0.1	-111.6*	-3.4
COc1ccccc1Nc1c2c(nc3ccc(NC(=O)c4ccccc4F)cc13)CCCC2	-4.9	-18.8	0.0	nt	-3.9
Cc1cc(C)cc(Nc2cc(C(=O)NCCCN(C)C3CCCCC3)c3ccccc3n2)c1	-1.4	20.6	43.7*	nt	-25.5
COc1ccc(OC)c(CNc2ncnc3c2nc2n3CCCC2)c1	-1.9	2.6	-0.1	nt	-13.9
COc1cccc(NC(=O)Cn2c(=O)n(CCCCC(=O)NCc3ccccc3Cl)c(=O)c3ccccc32)c1	1.8	5.9	0.7	nt	4.7
CCOC(=O)C1(CCOc2ccccc2)CCN(Cc2cccc(F)c2)CC1	-2.5	-27.1	8.9	-52.6*	-21.2
O=C(CSc1nc2ccccc2nc1Cc1ccc(Cl)cc1)N1CCN(c2ccccc2F)CC1	-0.7	37.0*	3.7	nt	4.8
COc1cccc(NC(=O)C2CCCN(S(=O)(=O)c3cccc4cccnc34)C2)c1 (configuration not stated)	-2.3	0.2	1.3	14.9	-34.9*
N/C(CC(=O)Nc1cc(C(F)(F)F)ccc1Cl)=N\O	-2.1	-2.4	12.0	-16.6	-7.3
CC1(C)C2CC[C@]1(C)C(=O)N(CCCCN1CCN(c3ccccn3)CC1)C2=O	-5.6	79.9*	3.7	-14.4	3.4
O=C(NCc1ccco1)c1ccc2c(c1)N(Cc1ccc(Cl)cc1)C(=O)c1ccccc1S2(=O)=O	-3.3	1.1	3.2	nt	-2.7
COc1cccc(NC(=S)N2CCCC2c2ccc(OC)c(OC)c2)c1 (configuration not stated)	-5.2	1.1	-0.9	-20.0	-60.6*
O=C(Nc1cc(S(=O)(=O)N2CCOCC2)ccc1Cl)c1cc2ccccc2o1	-6.5	4.1	3.3	16.0	-47.6*
Cc1ccccc1NC1c2ccccc2C(=O)N1Cc1ccco1 (configuration not stated)	nt	0.2	0.8	1.4	-16.8
CC1(C)N=C(SCc2ccc(F)cc2)c2ccccc2N1	1.8	-29.8	3.1	nt	2.1
Cc1cc2c(s1)c1cnn(Cc3c(F)c(F)c(C(F)(F)F)c(F)c3F)c(=O)c1n2C	1.1	nt	0.8	nt	7.1
CC(C)c1ccc(OCC(=O)Nc2cc(-c3ccccc3)no2)cc1	0.5	-9.1	16.0	nt	10.9
COc1ccccc1OCCCCn1c(C2CC(=O)N(c3ccccc3Cl)C2)nc2ccccc21 (configuration not stated)	-2.0	-7.0	36.9*	nt	3.1
